Assay [1] has as its system SRC.
The subject of assay [2] is SRMS.
For assay [3], the system named is STK10.
For assay [4], the system named is STK16.
The subject of assay [5] is TAK1.
Assay [6] has as its system STK17B.
In assay [7] the test system is STK36.
The subject of assay [8] is TAOK3.
The test system of assay [9] is TBK1.

Regarding `COc1cc2ncnc(Nc3cccc(Cl)c3F)c2cc1O[C@H]1CC[C@H]([C@@H]2NCCNC2=O)CC1` [BI00133844], the Kinases covered result in assay [1] is on record as “SRC”. With `CCCS(=O)(=O)Nc1ccc(F)c(-n2cc(-c3cncc(OC)c3)nn2)c1F` [BI00865461], the Kinases covered result in assay [2] is “SRMS”. As for `COc1cc2ncn(-c3cc(OCC4CCCO4)c(C(N)=O)s3)c2cc1OC` (centres unmarked) [GSK204607], the Kinases covered entry in assay [3] is reported as “STK10”.

With `COc1ccc2cc(-c3c(-c4ccncc4)nc(-c4ccc(S(C)(=O)=O)cc4C)n3C)ccc2c1` [SB-633825], in assay [3], the Kinases covered result is given as “STK10”. Consider `CC(C)N1CC(=O)N(C)c2cnc(Nc3cccc(S(=O)(=O)CCN4CCOCC4)c3)nc21` [BI00009348], for which the Kinases covered entry in assay [4] is recorded as “STK16”; in assay [5] it was “TAK1”. With `C[C@@H]1CCNC(=O)c2cc3ccc(C(=O)Nc4nc5ccccc5n4CCCN(C)C)cc3n21` [BI00645435], the Kinases covered entry in assay [6] is on record as “STK17B”. Same read-out and setting: as for `CNc1nc(-c2ccc3c(N)n[nH]c3c2)cc(N2C[C@@H](C(=O)Nc3ccccc3)CC[C@H]2C)n1` [GSK2298859], the entry is “STK17B”. For the compound `O=C(Nc1cccc(-c2nn3ncccc3c2-c2ccnc(Nc3cccnc3)n2)c1)c1c(F)cccc1F` [GSK312879], the Kinases covered result in assay [7] was “STK36”. Take `COC[C@@H](C)N[C@H]1CC[C@H](Nc2cc(-c3cccc(NCC4(C#N)CCOCC4)n3)c(Cl)cn2)CC1` [NVP-2]: the Kinases covered result in [8] is on record as “TAOK3”. With `CN(C)C/C=C/C(=O)Nc1ccc(C(=O)Nc2cccc(Nc3ncc(Cl)c(-c4c[nH]c5ccccc45)n3)c2)cc1` [THZ1], the Kinases covered result in [9] is reported as “TBK1”.

For the origin of these results see paper PMC7826789 (International Journal of Molecular Sciences, 2021).
